Assay results reported in ChEMBL document CHEMBL3988442, “University of Dundee, Small-Polar-MMV Screening Library” (2021).
Hit rate of the full screen: of about 48,000 compounds, about 13,000 (27%) showed an effect of 50% or more. This is one part of the list.

What follows are compounds tested on Wolbachia pipientis (assay: Anti-Wolbachia Cell-Based Screen). Settings: 5 µM.
Type: functional
Set-up: scale not given: in the data most compounds retested in dose-response had high values

Row | SMILES | Percent Effect [%]
1 | COc1ccc(C(C#N)NC(=O)Cc2ccc(F)c(F)c2)c(OC)c1 (configuration not stated) | 86.82
2 | CC(C)N1CCCC(c2cc(C(F)(F)F)nc3nccn23)C1 (configuration not stated) | 97.97
3 | COc1ccccc1CC(=O)N1CC[C@@]2(CCCO2)[C@@H](OC)C1 | 3.075
4 | Cc1cccc(C(=O)N2CCN(c3ccccc3F)CC2)n1 | -20.73
5 | CN(CC(=O)N1CC(C)(C)[C@](O)(C2CC2)C1)Cc1cccnc1 | -2.465
6 | CN(C(=O)c1ccc(-n2ncc(C#N)c2N)cc1)C1CCCC1 | 106.6
7 | Cc1ccccc1[C@@H]1CN(Cc2nc3ncccn3n2)C[C@H]1C(=O)O | -5.6
8 | O=C(Cn1nc2c(cc1=O)CCCC2)NC(Cc1ccccc1)C(=O)O (configuration not stated) | 101
9 | CC(C(=O)N1CCN(c2ncccn2)CC1)n1cncn1 (configuration not stated) | 114.6
10 | CN(C)S(=O)(=O)N1CCC(c2nnc(C(F)(F)F)o2)CC1 | 9.522
11 | O=C(O)c1ccc(-c2cscn2)cc1 | -4.979
12 | CC(C)c1nccn1-c1cccc(C2CCCN(S(=O)(=O)N(C)C)C2)n1 (configuration not stated) | 123.6
13 | Cc1ccc2c(c1)c(CNC(=O)C1CC(=O)N(C3CC3)C1)nn2C (configuration not stated) | 1.98
14 | Cc1ncc2c(n1)CN(C(C(N)=O)c1ccccc1)CC2 (configuration not stated) | 4.006
15 | Cc1nccn1-c1ccc(C(C)NCCC(C)C)cc1 (configuration not stated) | -1.351
16 | Cc1cc(C)nc(N2CCN(Cc3nccn3C)CC2)n1.O=CO | 104.1
17 | Cc1c[nH]c(CN(C)c2nc(C3CCCC3)nc3c2cnn3C)n1 | -9.015
18 | O=C(NCCC(=O)N1CCCc2ccccc21)c1cc(F)cc(F)c1 | 126.9
19 | Cc1noc(-c2ccc(N[C@H]3CCCCNC3=O)nc2)n1 | -0.1994
20 | CC(=O)NCc1noc2c1CN(CCN1CCCC1)CC2.O=C(O)C(F)(F)F.O=C(O)C(F)(F)F | -16.49
21 | N#Cc1cc(N2CCC(CS(N)(=O)=O)CC2)nc2ccccc12 | -7.143

Row | SMILES | Percent Effect [%]
22 | CCc1cnc(C)nc1NC(C)C(=O)Nc1cc(F)ccc1C (configuration not stated) | -2.868
23 | COc1cccc(C(=O)N(C)Cc2ncc(C)c(OC)c2C)c1OC | -3.642
24 | O=C(c1ccc[nH]1)N1CCOCC12CCCC2 | 75.31
25 | COCCN(C)c1nc(-c2ccncc2)nc2c1CCN(C(C)=O)C2 | 5.956
26 | O=C(Nc1cnccn1)[C@H]1COC[C@H]2CN(c3ncc(F)cn3)C[C@H]21 | -11.52
27 | Cc1ccc(OC2(C(=O)O)CCN(C(=O)c3ccc(F)cc3)CC2)cn1 | -2.115
28 | COCc1nc(C(=O)N2CCN(c3nccc(OC)n3)CC2)cs1 | -10.67
29 | OCCN1CCC(CNCCOCC(F)(F)F)CC1 | 0.8425
30 | FC(F)(F)c1cc(C2CCCN(c3cnccn3)C2)n2ccnc2n1 (configuration not stated) | 112.2
31 | CN(C)C(=O)N1CCN(Cc2ccccc2)[C@@H]2CS(=O)(=O)C[C@@H]21 | -15.23
32 | NC(=O)c1cnn2c1NCC(CNCCCOc1ccccc1F)C2 (configuration not stated) | -5.67
33 | CCN(CC(F)(F)F)C(=O)C1CCCN(Cc2ccno2)C1 (configuration not stated) | -5.798
34 | Cc1nc(C)n(CC2CN(Cc3cccnc3)Cc3nccn3C2)n1.O=C(O)C(F)(F)F.O=C(O)C(F)(F)F (configuration not stated) | 6.866
35 | CCN(CC)Cc1cn2c(n1)CN(C1CCOC1)CC2.O=C(O)C(F)(F)F.O=C(O)C(F)(F)F (configuration not stated) | 96.5
36 | Cc1cc(NC(=O)c2nc(N3CCCC3)ncc2Cl)nc(C(C)C)n1 | -9.396
37 | CC1(C)[C@H]2CC=C(CN3CCCn4nc(CNS(C)(=O)=O)cc4C3)[C@@H]1C2 | -5.008
38 | N#CCCN(CC1CCOC1)Cn1ccc(-c2ccsc2)n1 (configuration not stated) | -9.852
39 | CC(C)c1nc(CN2CCN(C(C)c3nc(C4CC4)no3)CC2)no1 (configuration not stated) | 0.3475
40 | Cc1nc(CN2CCCC3(CCN(c4cnn(C)c4)C3=O)C2)cs1.O=C(O)C(F)(F)F (configuration not stated) | 93.19
41 | CCc1ncc2c(n1)CN(Cc1nc(-c3ccsc3)no1)CC2 | -2.841
42 | CCn1nc(C)c(CN(CCCN(C)C)Cc2ccccn2)c1C | 80.15

Row | SMILES | Percent Effect [%]
43 | COCc1c(C(=O)N2CCCC(C(=O)c3nccn3C)C2)noc1C (configuration not stated) | -5.481
44 | Cc1ccc(N2CCC3(CCN(C(N)=O)CC3)CC2)nn1 | 5.421
45 | CC(CCc1ccccc1)NC(=O)CN1CCOCC1 (configuration not stated) | -21.53
46 | O=C(c1ccn(-c2ccccc2Cl)n1)N1CCSCC1 | -7.672
47 | CC(C)C(=O)NC1COC2(CCN(Cc3cccnc3)CC2)C1.O=C(O)C(F)(F)F.O=C(O)C(F)(F)F (configuration not stated) | -8.179
48 | Cn1c(CN2CCC(OCc3cccnc3)CC2)cc2ccccc21 | -15.6
49 | CC1(C)OC(=O)N(CCCOc2ccc(F)cc2)C1=O | 96.74
50 | O=C(O)C(F)(F)F.O=C1COC2(CCN(Cc3nccs3)CC2)CN1c1ccccc1 | 109.8
51 | Cc1nccn1-c1cncc(C2CCCN2Cc2ccccc2)n1 (configuration not stated) | 97.46
52 | CC(C)N(CCNc1nc(C2CCCC2)nc2c1cnn2C)C(C)C | -18.52
53 | O=C(CSCc1ccccn1)NCC1CCN(C2CC2)C1 (configuration not stated) | 21.4
54 | COc1ccccc1OCCCc1cc(C#N)ccn1 | -8.074
55 | Cc1nc(CNC(=O)NC2CCN(c3ncccc3Cl)C2)oc1C (configuration not stated) | -13.94
56 | CC(c1ncc(C(C)(C)C)o1)N1CCN(Cc2ccc(Cl)s2)CC1 (configuration not stated) | -10.01
57 | O=C(Cc1ccccc1)NCCNS(=O)(=O)C1CCCCC1 | 110.7
58 | O=C(c1ccco1)N1CCC2(CC1)C(=O)NCCN2CC1CC1 | 0.967
59 | c1cc(CNCC2Cn3nncc3CO2)cs1 (configuration not stated) | 14.09
60 | CCS(=O)(=O)c1ccccc1C(=O)NCC1Cc2ccccc2O1 (configuration not stated) | -9.446
61 | CCCc1nc(C)cc(N2CCC3(CCC(=O)N(C4CC4)C3)CC2)n1 | -0.6506
62 | N#CCCCS(=O)(=O)NC1(c2cccc(Cl)c2)CC1 | 95.05
